According to PubChem BioAssay AID493123 (National Center for Advancing Translational Sciences (NCATS), 2011):
Unmarked numbers belong to inactive results. No rule for the calls is given here.

Test: Concentration response confirmation assay for small molecule inhibitors of Shiga toxin
Conditions: cell-based concentration response; series mostly up to 76.6 µM; activity, positive = inhibition: at the top concentration
In the case of `CCN1C(=O)/C(=C/c2ccc(OC)c(OC)c2)N=C1SCC(=O)NCc1ccco1`, the “activity, positive = inhibition” value was 4.82%.
With `CCn1c2ccccc2c2cc(NC(=O)c3cccc([N+](=O)[O-])c3)ccc21` the “activity, positive = inhibition” value was 7.93%.
In the case of `Cc1cccc(NC(=O)CCN2C(=O)c3ccccc3S2(=O)=O)c1C`, the “activity, positive = inhibition” value was -9.39%.
For `CC1CCC/C=C/C2CC(O)CC2C(O)/C=C/C(=O)O1` (stereo not drawn), the “activity, positive = inhibition” value was 2.01%.
In the case of `COc1ccc(C(C)(C)C)cc1NC(=O)c1ccc2c(c1)SC1=NS(=O)(=O)CCN12`, the “activity, positive = inhibition” value was -12.2%.
In the case of `C=CCNC(=O)c1ccc(C)c(Br)c1`, the “activity, positive = inhibition” value was 7.16%.
In the case of `O=C(CC(c1ccccc1)c1cc(Cl)ccc1O)N1CCCC1` (stereo not drawn), the “activity, positive = inhibition” value was -4.24%.
With `CN(C)S(=O)(=O)c1ccc(C(=O)Nc2ccc(CN3CCCC3)cc2)cc1` the “activity, positive = inhibition” value was -8.06%.
